KDM5B inh – Primary screen for KDM5B Histone Demethylases FDH-coupled qHTS | KDM5B demethylase, FDH-coupled NADH fluorescence (FDH is formaldehyde dehydrogenase) | Potency, µM (titrated, usually from 57.7 µM), usual class: inhibitors | 2.6% of 220,000 active | AID 1347165, 2019; active = well fitted inhibition curve with a large enough effect; note: 0% is about no effect; nearly all actives have a fitted effect of over 70% in size
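Measured: NADH fluorescence change, 30 min, RT. System: KDM5BΔAP 200 nM final, H3K4me3 peptide, α-KG, Fe(II), ascorbate, NAD⁺ plus FDH, pH 7.5 HEPES. Compounds: titrated, 10 min pre-incubation with enzyme.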
The depositor's hits bear a star; i = inactive. The sample as a whole holds a higher share of hits than the screen did. Potency is the fitted concentration of half-maximal effect.

SMILES	KDM5B inh
O=C(N[C@@H]1CN(Cc2ccccn2)CCC[C@H]1O)c1ccc(OCc2ccccc2)cc1	i
CN1CC(=O)N(C2CCNCC2)Cc2c1ncnc2N1CCCC1CO (centres undefined)	i
CC(C)(C)C(=O)N1CCCC(c2nn(-c3cccc(Cl)c3)c(=O)[nH]2)C1 (centres undefined)	i
COC(=O)CCNC(=O)c1ccc(COC(C)=O)cc1	i
N#Cc1cccc(CN2CCc3nc(C(=O)Nc4cccc(C(F)(F)F)c4)oc3CC2)c1	35.5µM*
O=C(NCCN1CCCCC1)c1ccc(N2CC3CC(C2)[C@H]2CCCC(=O)N2C3)nc1 (some centres undefined)	i
CC(C)c1ccc(CNC(=O)c2ccc(N3CCCC3)c(NC(=O)NCc3ccc(F)cc3)c2)cc1	i
CC(=O)N1CCC(Oc2ccc(Cl)cc2C(=O)NCCCN2CCCC2=O)CC1	i
COc1ccc(-c2ccc3ncc(Nc4ccncc4)n3n2)cc1OC	i
COc1cccc(-c2cc(C(=O)N[C@@H](C)c3ncccc3C)[nH]n2)c1	i
O=C(Cn1ccn2nc(-c3ccc4c(c3)OCO4)cc2c1=O)NCc1ccc(Cl)cc1	i
O=C1CCN(C(=O)[C@@H]2CCCN2Cc2cccc(OC(F)(F)F)c2)CCCCCCN1	i
COc1cc2c(cc1OC)C(C[C@H]1CN(C(=O)Cc3cccs3)CC[C@H]1CC(=O)O)=NCC2	28.2µM*
CCC(C)NC(=O)COC(=O)c1ccc2nc(C)c(C)nc2c1 (centres undefined)	i
CCC(CC)N(CC)C(=O)CC1COc2ccc(C(=O)N(C)C)cc2N1C (centres undefined)	i
CC(=O)N1C=Cc2ccccc2C1CC(=O)Nc1cccc(S(=O)(=O)N2CCOCC2)c1 (centres undefined)	i
CC(C)NC(=O)C1Cn2cccc2C(=O)N1Cc1ccccc1 (centres undefined)	i
CSC(C)C(=O)NC(CC(C)(C)C)c1ccc(F)cc1 (centres undefined)	i
CNC(=O)c1ccc(N2CC3CC(C2)[C@H]2CCCC(=O)N2C3)nc1 (some centres undefined)	i
CNC(=O)N1C[C@@H](CN(C)C)[C@H](NC(=O)c2cccn2C)C1	i
CC(C)C(NC(=O)c1cn(C2CCC(N)CC2)nn1)c1nc(C2CC2)no1 (centres undefined)	i
CN1c2cccnc2CN(C2CCC(CO)CC2)CC[C@H]1CO (some centres undefined)	i
CC(NC(=O)c1ccc2c(c1)OCO2)C(=O)N1CCN(c2ccccn2)CC1 (centres undefined)	31.6µM*
O=C(O)CSc1c(Cl)cccc1Cl	i
CN1[C@@H](CCC(=O)NCc2ccccc2)CNC(=O)[C@@H]2[C@H]1CCN2Cc1ncc[nH]1	i
SMILES	KDM5B inh
COc1ccc(CCc2nc3nccc(-c4ccc(OC)c(OC)c4)n3n2)cc1	28.2µM*
COc1ccc(CC(=O)N2CC[C@@H](CC(=O)O)[C@@H](CCN3CCC(C(N)=O)CC3)C2)cc1	i
Fc1cccc(-n2nc(C3CCOCC3)nc2CNC2CC2)c1	i
CN(CC(=O)Nc1cccc(F)c1)C(=O)CCc1ncc(-c2ccc(Cl)cc2)o1	i
COc1ccc(-c2ncc(CCNC(=O)c3cccc(F)c3)[nH]2)cc1	i
COCCOC1CCN(C(=O)Cc2ccccc2)CC1	i
O=C(N1CCC(Cc2nc(C3CC3)n[nH]2)CC1)C1(c2ccccc2)CC1	17.8µM*
Cc1ccc2nc(C)cc(C(=O)NCc3ccc4c(c3)OCO4)c2c1	i
Cc1ccc(-c2cc3c(=O)n(CCNC(=O)c4cccc(N(C)C)c4)ccn3n2)cc1C	17.8µM*
COc1cc2c(cc1OC)C(C[C@H]1CN(C(=O)c3ccccc3)CC[C@H]1CC(=O)O)=NCC2	i
COc1ccc(C(=O)NC2CCC(C)CC2)cc1S(=O)(=O)N(C)C (centres undefined)	i
COc1ncc(-c2ccnc(-c3nnc(C)n3-c3ccccc3)c2)cn1	i
CCC1CCCCN1CCCNC(=O)c1cc2c(Cl)nc3ccc(C)cc3c2s1 (centres undefined)	i
COc1ccc2c(c1)OCC(CNC(=O)c1cnn3ccccc13)C2 (centres undefined)	25.1µM*
COc1ccc2[nH]c3c(c2c1)CCNC31CCN(C(=O)c2cccnc2)CC1	i
CN(C)C[C@@H]1CN(S(C)(=O)=O)C[C@H]1NC(=O)c1cccc2[nH]ccc12	i
COc1ccc(-c2ccc3c(c2)C(=O)N2CC[C@H](n4nnc(C(N)=O)c4C(N)=O)C[C@H]2C(=O)N3)c(OC)c1	i
Cc1ccc(C(=O)N2CCC3(CC2)N(c2ccccc2)C(=O)CS3(=O)=O)cc1	i
O=C(COc1ncnc2ccc(Br)cc12)NCc1ccccc1	i
CCOc1ccc(-c2[nH]nc3c2C(c2cc(OC)c(OC)cc2Br)C(C#N)=C(N)O3)cc1 (centres undefined)	i
O=C(c1cccc(F)c1)N1CCN(c2cn[nH]c(=O)c2Cl)CC1	i
O=C(NCc1nnc2ccc(-c3ccccc3)nn12)c1ccc[nH]c1=O	28.2µM*
Cc1ccc(C(=O)N2CCN(c3cc(-c4cccs4)[nH]n3)CC2)cc1C	i
O=C(Nc1ccc2nnc(-c3ccc(C(=O)N4CCSCC4)cc3)n2c1)C1CCC1	28.2µM*
Cc1noc2c(-c3cccnc3NCC3CCOCC3)cc(-c3ccccc3)nc12	31.6µM*
SMILES	KDM5B inh
Cc1ccn(CC(=O)N[C@@H]2CN(c3ccncn3)C[C@H]2CN(C)C)n1	i
Cc1nc(-c2c3n(c(=O)n(CC#N)c2=O)CCCCC3)no1	i
CC(=O)N(C1CCOCC1)C1CCN(S(=O)(=O)c2ccccc2)CC1	i
COc1ccc(NC(=O)C2(C)CCc3cnc(NCc4ccccc4)nc32)cn1 (centres undefined)	39.8µM*
Cc1oc(-c2nc(C#N)c(N(C)C)o2)cc1S(=O)(=O)N(Cc1ccccc1)C(C)C	i
COc1ccc(-c2nc3cnccc3o2)cc1NC(=O)c1ccccc1	i
COc1ccc(-c2nnc3n2CCN(C(=O)c2ccccc2C)C3)cc1	i
Cc1ccc(-c2cc3c(=O)n(CCNC(=O)c4ccc(F)c(F)c4)ccn3n2)c(C)c1	i
COCc1ccc2c(c1)c(OC(C)(C)C(=O)Nc1cc(C)nn1C)nn2Cc1ccccc1	i
CC(C)(C)NC(=O)c1ccc(C(=O)NCC2CC2)cc1	i
COCCNc1ncc(-c2cccc(OC)c2)c2c1OCC2	35.5µM*
O=C(Cn1nc(-c2ccc(F)cc2)ccc1=O)N1CCc2ccccc2C1	i
O=C(Cc1csc2nc(-c3ccccc3)cn12)NCc1ccc(F)cc1	i
CCOc1ccc(NC(=O)N2CCc3c(c4ccccc4n3C)C2)cc1	25.1µM*
NC(=O)c1cccc(-c2ccc3c(n2)CN(Cc2ccc(F)cc2)C(=O)CO3)c1	35.5µM*
O=C(CN1CC2CC(C1)[C@H]1CCCC(=O)N1C2)NCCCN1CCOCC1 (some centres undefined)	i
Cc1ccc(C(=O)Nc2ccc3c(c2)CCC3)s1	i

Screening data from PubChem BioAssay.
